Screens as filed in PubChem BioAssay.
Pf growth 48h – inhibits P. falciparum growth in the first generation, 48 h | Potency, µM (titrated, usually from 28.7 µM), for the others: at the top dose activity change, negative = inhibition, hits mostly inhibitors | P. falciparum luciferase growth in erythrocytes, 48 h | hit rate 5.9% among 310,000 | AID 504832
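Luciferase-expressing parasites in RBCs, 2% Hct / 0.1% parasitemia final; RPMI 1640 + 0.5% Albumax; 37 C, 5% CO2, one generation; luminescence read-out, lower signal = inhibition.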
AMA1 RON2 block – disrupts binding of P. falciparum AMA1 to RON2 | AlphaScreen AMA1-biotinylated RON2 peptide binding | Potency, µM (highest dose often 58.2 µM), without a hit: top-dose activity change, negative = inhibition, most hits filed as inhibitors | hit rate 0.2% among 360,000;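 further: 0% = vehicle wells and -100% = peptide control; nearly all actives have a fitted effect of over 45% in size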
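AMA1 (3D7) with his tag at 25 nM final met compounds first, then biotinylated RON2 peptide at 25 nM; detection used donor plus acceptor beads, 10 µg/mL apiece, read by AlphaScreen after 30 min at room temperature.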
VACV mCherry inh – vaccinia inhibition (mCherry reporter). Vaccinia virus mCherry reporter infection, fluorescence. Potency, µM (highest dose often 36.5 µM), without a hit: top-dose activity change, negative = inhibition, hits mostly inhibitors. hit rate 0.63% among 310,000; calls by dose curve; tested in A549 cells; further: nearly all actives have a fitted effect of over 35% in size
Pf growth 96h – P. falciparum growth inhibition at 96 hour, primary screen for plastid delayed-death inhibitors | Potency, µM (doses to about 28.7 µM), for the others: at the top dose activity change, negative = inhibition, actives largely listed as inhibitors | P. falciparum luciferase reporter growth, 96 h | AID 504834 | hit rate 6.9% among 320,000
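Parasite growth measured via integrated firefly luciferase reporter in P. falciparum. Infected erythrocytes at 2% hematocrit, 0.05% parasitemia final were treated 96 hours at 37 C under 5% CO2, and luminescence was read.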
VACV Venus inh – vaccinia inhibition (Venus reporter); Vaccinia virus Venus reporter expression, fluorescence; Potency, µM (series often up to 36.5 µM), for inactives: at the top dose activity change, negative = inhibition, most hits filed as inhibitors; hit rate 0.46% among 330,000; calls by dose curve; tested in A549 cells; further: nearly all actives have a fitted effect of over 30% in size
The depositor's hits bear a star; i = inactive; ? = inconclusive; nt = not tested or not shown; ! = a repeat was not active; [ ] = dose if it differs, or a comment. Compounds with a hit are over-represented: about 8.7% of the library has one in this group of screens. Unless noted, the call rests on the fitted dose curve; in most records, active means well fitted curve in the direction sought with a large enough effect; inconclusive means small, poorly fitted or top-dose-only effect, or another doubt; inactive means no such curve, though single readings can be large; an effect the other way counts as inactive or inconclusive. Unless noted, on the % scale 0 is the no-effect control and ±100 the full control effect; potency means the concentration at half of the fitted maximal effect.

SMILES	Pf growth 48h	AMA1 RON2 block	VACV mCherry inh	Pf growth 96h	VACV Venus inh
CCOC(=O)c1c(NC(=O)c2cc3nc(-c4ccccc4)cc(C(F)(F)F)n3n2)sc2c1CCC(C)C2 (stereo unspecified)	nt	nt	-15%	nt	-15%
Cn1c(SCC(=O)N2c3ccccc3CCc3ccccc32)nnc1-c1ccc(O)cc1	12µM*	-11%	-6%	-15%	-20%
CCOC(=O)c1c(C)[nH]c(CCC(=O)NC(C)c2ccccc2)c1C (stereo unspecified)	nt	nt	-4%	nt	-2%
NC(=O)CC(NC(=O)c1ccc(Br)cc1)c1ccc(N2CCCCCCC2)c([N+](=O)[O-])c1 (stereo unspecified)	20%	-29%	-23%	2.9µM*	?
CCOC(=O)C1=C(CN2CCN(CC)CC2)NC(=O)NC1c1ccc(Cl)cc1 (stereo unspecified)	nt	nt	-20%	nt	-5%
CC(=O)N1CCc2c(sc3c2c(=O)n(Cc2ccccc2)c(=O)n3CC(=O)Nc2ccc(C)c(F)c2)C1	nt	nt	-10%	nt	-8%
COC(=O)C1=C(C)N(CC2CC2)C(=NCc2cc(OC)c(OC)c(OC)c2)N[C@H]1c1ccccc1	3%	8%	-7%	12µM*!	-8%
Cc1c(Br)c([N+](=O)[O-])nn1CC(=O)NC1CCCCCC1	-12%	-3%	-17%	1.5µM*	-10%
O=C(NNC1=C(C(=O)C(F)(F)F)CCC1)c1ccc(Cl)cc1	19%	63%	i	2.9µM*	-12%
c1ccc(-c2nnc(CN3CCN(c4ccccn4)CC3)o2)cc1	nt	nt	2%	nt	8%
Cc1cc(C)c(S(=O)(=O)N2CCC(N3CCN(Cc4ccccc4)C(=O)C3=O)CC2)c(C)c1	nt	nt	-16%	nt	-3%
CCC(C)C(NC(=O)c1ccccc1NC(=O)c1ccco1)C(=O)NNC(=O)c1ccc(OC)cc1 (stereo unspecified)	9.3µM*	107%	nt	8.3µM*	nt
COc1ccc(CCNC(=O)NCc2noc3ccc(C)cc23)c(OC)c1	nt	nt	-11%	nt	-7%
COC(=O)c1c(C)oc2ccc(N(C(=O)c3ccncc3)S(=O)(=O)c3c(C)cc(C)cc3C)cc12	nt	nt	-25%[7.34 µM]	nt	-21%[7.34 µM]
COc1ccc(C)cc1NC(=O)c1nnn(Cc2cc(C)ccc2C)c1N	nt	-5%	nt	5.2µM*	nt
Cc1ccc(C(C(=O)NC2CCCC2)N(Cc2ccc3c(c2)OCO3)C(=O)Cc2cccs2)cc1 (stereo unspecified)	13µM*	-7%	nt	-2%	-16%
COc1ccc(C(NC(=O)CN2C(=O)NC3(CCc4ccccc43)C2=O)c2ccccc2)cc1 (stereo unspecified)	12µM*	0%	nt	?	nt
COc1ccc(NS(=O)(=O)c2cccc(C(=O)NCc3ccccc3CN3CCCC3)c2)cc1	13µM*	1%	nt	13µM*	nt
CCOc1ccc(-c2cccc(NS(=O)(=O)c3cc([N+](=O)[O-])ccc3Cl)c2)nn1	?	-4%	10µM*	?	?
CCC1C(=O)C(CC)C(c2ccccc2)NC1c1ccccc1 (stereo unspecified)	0%	5%	i	-17%	-4%
O=C(Cc1ccc(S(=O)(=O)N2CCOCC2)s1)N1CCN(S(=O)(=O)c2ccc(Cl)cc2)CC1	7.4µM*	-5%	nt	4.7µM*	nt
O=P(c1ccccc1)(c1ccccc1)C(c1ccccn1)P(=O)(c1ccccc1)c1ccccc1	?	-6%	i	9.3µM*	-16%
Cc1cccc(-n2cnc3c(sc4nc(N5CCOCC5)c5c(c43)CCCC5)c2=O)c1	2.1µM*	-12%	-6%[7.34 µM]	?	-7%[7.34 µM]
Cc1ccc(C)c(-n2c(CNC(=O)c3ccco3)nnc2SCC(=O)Nc2nnc(C)s2)c1	nt	-1%	-13%	26%	6%
COc1cc(CNC(=O)c2cnc3c(-c4cccc(C)c4)c(C)nn3c2C)cc(OC)c1OC	nt	nt	-7%	nt	-9%
SMILES	Pf growth 48h	AMA1 RON2 block	VACV mCherry inh	Pf growth 96h	VACV Venus inh
Cc1ccccc1OCC(=O)Nc1cc(S(=O)(=O)N2CCOCC2)ccc1N1CCCC1	10µM*	-9%	nt	7.4µM*	nt
CC(=O)N(Cc1cc2cc(C)c(C)cc2n2nnnc12)CC1COCCO1 (stereo unspecified)	33%	13%	nt	2.9µM*	nt
CC(C)CNS(=O)(=O)c1ccc(CCC(=O)Nc2cc(Cl)ccc2Oc2ccccc2)cc1	nt	28%	nt	4.1µM*	?
Clc1cc(Cl)c(OCC#CI)cc1Cl	?	nt	nt	13µM*	nt
CCOc1cccc(CC(=O)Nc2ccc3nc(N4CCCCC4)cc(C)c3c2)c1OCC	nt	nt	-19%	nt	-15%
Cc1ccccc1C([O-])=Nc1ccc[n+](-c2nc3ccccc3nc2NS(=O)(=O)c2ccccc2)c1	?	4%	-18%	12µM*	-7%
CC(NC(=S)NC1CCCCC1)c1ccccc1 (stereo unspecified)	?	9%	nt	38%	nt
O=C(Cc1ccc(S(=O)(=O)N2CCOCC2)s1)N1CCN(c2cccc(C(F)(F)F)c2)CC1	?	0%	nt	10µM*	nt
CCCCC(=O)OCc1cc(=O)n2nc(C3CCCCC3)sc2n1	nt	nt	-10%	nt	-7%
COCCOC(=O)c1[nH]c2c(c1C)C(=O)CC(c1ccc(N(C)C)cc1)C2 (stereo unspecified)	12µM*	-22%	nt	?	-7%
COc1ccc(CC(=O)Nc2ccccc2NC(=O)Cc2ccc(OC)cc2)cc1	6.6µM*	0%	nt	20%	nt
COc1cccc(CNc2nccn(-c3cc(C)cc(C)c3)c2=O)c1	nt	nt	-14%	nt	-9%
Cn1c(-c2ccccc2)cc(=O)cc1-c1ccccc1	nt	0%	3%	nt	-6%
COc1cccc(N2CCN(C(=O)C3CCN(S(=O)(=O)c4cn(C)cn4)CC3)CC2)c1	nt	nt	i	nt	-8%
Fc1ccc(NC(=S)NCc2ccccc2)cc1	14%	7%	nt	15µM*	nt
Cc1ccc(C)c(S(=O)(=O)N2CCN(C(=O)c3ccccn3)CC2)c1	-12%	-3%	nt	-20%	nt
Cc1nn2c(NC(C)C)c3c(nc2c1-c1ccccc1)CCC3	?	-6%	-8%	?	-21%
COc1ccc(C2C(C(=O)NC(C)C)c3ccccc3C(=O)N2C)cc1OC (stereo unspecified)	-1%	5%	-7%	1µM*	-9%
c1nc2n(n1)C1=C(CCCC1)C1(CCCCC1)N2	?	3%	i	2.6µM*	-9%
